Screening data (PubChem)
Most compounds without a hit are left out; they make up all but 1.8% or so of the library.
VLA-4 inh = inhibition in a human VLA-4 binding assay; P13612; VLA-4 expressing cells, ligand binding flow cytometry; inhibition, % (about 7 µM as worked out from the volumes in the protocol); actives 0.2% (n = 330,000)
LANA-H2B inh = blocks KSHV LANA binding to histone H2A/H2B | Q9QR71 | cell-free LANA-H2A/H2B peptide, fluorescence polarization | inhibition, % (no concentration beside the values) | actives 0.6% (n = 320,000); in the data active = inhibition mostly above about 10%, no sharp cut-off; inactive = mostly below about 6.7%
PKD1 kinase inh = inhibitors of human PKD1 kinase | Q15139 | PKD1 kinase fluorescence polarization assay | inhibition, % (concentration not given with the values) | actives 0.056% (n = 200,000)
DSG3 Ab inh = blocks pemphigus antibody binding to human desmoglein-3; DSG3-coupled beads, scFv-anti-DSG3-GFP binding, flow cytometry; hits give low values; binding (percent of control), % at 10 µM; actives 0.48% (n = 310,000);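 active = binding more than 3 SD below its plate's average and above zero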;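 note: hits lower antibody fragment binding to DSG3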
GRK2 inh = inhibitors of human GRK2 displacing RNA aptamer. P25098. bead flow cytometry, FAM-aptamer displacement from GRK2. inhibition of aptamer binding, % at 10 µM. actives 0.59% (n = 330,000). AID 488847;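 active = inhibition of aptamer binding above 40%, roughly 3 SD of noise, on plates passing a quality check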;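 note: median bead fluorescence of bound FAM aptamer so fluorescent compounds give negative values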
HDAC3 inh = human HDAC3 inhibition. actives 0.15% (n = 320,000). O15379. recombinant HDAC3, fluorogenic peptide/trypsin coupled, fluorescence. inhibition, % at 8.3 µM; in the data active = inhibition above about 26%, passing the limit was not always enough
Target sequence (O15379 whole entry, looked up): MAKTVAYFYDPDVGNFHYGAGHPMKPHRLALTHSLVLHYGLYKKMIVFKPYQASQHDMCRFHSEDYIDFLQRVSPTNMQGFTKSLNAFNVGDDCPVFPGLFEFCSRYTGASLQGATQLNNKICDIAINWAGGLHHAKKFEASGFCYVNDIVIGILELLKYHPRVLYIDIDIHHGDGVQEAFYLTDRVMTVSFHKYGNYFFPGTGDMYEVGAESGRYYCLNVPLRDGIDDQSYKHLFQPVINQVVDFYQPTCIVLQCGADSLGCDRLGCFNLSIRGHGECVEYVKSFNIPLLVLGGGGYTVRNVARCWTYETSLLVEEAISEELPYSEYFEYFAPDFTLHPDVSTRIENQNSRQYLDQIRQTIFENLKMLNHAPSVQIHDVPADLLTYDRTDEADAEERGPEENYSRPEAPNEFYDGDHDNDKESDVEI
GRK2 inh confirm = human GRK2 inhibition confirmation, cherry pick 1 | shares compounds with GRK2 inh | bead-bound GRK2, FAM-aptamer displacement, flow cytometry | aptamer displacement, % at 10 µM | actives 4% (n = 2,000) | AID 504451;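 active = aptamer displacement above 40%, near three times the noise of non-fluorescent compounds, on plates passing quality checks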;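 note: negative values mostly reflect intrinsic compound fluorescence rather than true enhancement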
Aptamer quench SP = quenches fluorescent RNA aptamer, GRK2 hit artifact | 2,000 tested, under 10 active | fluorescence response (% of DMSO), % at 10 µM | shares compounds with GRK2 inh | Carboxyfluorescein RNA aptamer on beads, flow cytometry quenching; hits give low values;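 active = compounds that quench the bead-bound fluorescent RNA probe, cutting fluorescence to under half of the solvent control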;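 note: counterscreen run without GRK2 so only probe quenching by compound is measured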
GRK2 CP2 = confirmation of human GRK2 inhibitors binding RNA aptamer site | shares compounds with GRK2 inh | bead-bound GRK2, FAM-aptamer displacement, flow cytometry | inhibition of aptamer binding, % at 10 µM | 360 tested, under 10 active | AID 504782;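 active = inhibition of aptamer binding above 40%, about triple the noise seen with nonglowing compounds, on plates passing quality control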;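 note: negative values mostly come from compounds that fluoresce themselves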
FAM quench CP2 = quenches fluorescent RNA aptamer, GRK2 hit artifact | shares compounds with GRK2 inh | carboxyfluorescein RNA aptamer beads, flow cytometry quenching; hits give low values | fluorescence response vs DMSO, % at 10 µM | 360 tested, under 10 active | AID 588494;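 active = response vs DMSO under 50%, meaning signal dropped by over half, treated as fluorescence quencher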;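 note: labelled aptamer on streptavidin beads without GRK2 as a quench counter-screen; 100% = bead fluorescence of DMSO wells and lower means quenching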
Starred values were filed as active, the others as inactive; . = no result shown; ! = not confirmed by another sample. Cut-off read from the data, not from the text of the source, unless noted: active = inhibition above about 50%; inactive = the rest.

SMILES | VLA-4 inh | LANA-H2B inh | PKD1 kinase inh | DSG3 Ab inh | GRK2 inh | HDAC3 inh | GRK2 inh confirm | Aptamer quench SP | others
Cc1cccc(-c2nnc(C(C)Nc3cccc(C(=O)NC4CC4)c3)o2)c1 (stereo unspecified) | . | . | . | 95 | . | . | . | .
C[C@@]12C(=O)N(c3cccc(F)c3)C(=O)N1[C@@H]1c3ccccc3OC[C@@H]1[C@H]2c1ccccc1 | 1 | 3 | . | 103 | 4 | 11 | . | .
Cc1cccc(CN2CCN(Cc3ccc4nonc4c3)CC2CCO)n1 (stereo unspecified) | 5 | 3 | 3 | 103 | 41* | -3 | -14 | 101
O=C(O)c1ccc(Cl)cc1NC(=O)C1CCCO1 (stereo unspecified) | -2 | 1 | -4 | 96 | 0 | 0 | . | .
O=c1sc2ccccc2n1Cc1ccccc1 | 5 | 4 | -5 | 96 | 85* | 2 | -1 | 95
Cc1c(NC(=O)Nc2ccccc2[N+](=O)[O-])c(=O)n(-c2ccccc2)n1C | 0 | 7 | . | 87 | 13 | -5 | 1 | 101
O=C(COc1ccc(Cl)cc1Cl)Nc1cccc(-c2ccc(N3CCOCC3)nn2)c1 | . | . | . | 100 | . | . | -2 | 93
Cc1cccc(-n2c(N)c(-c3nc4ccccc4n3C)c3nc4ccccc4nc32)c1 | -26 | -1 | 6 | 83 | 97* | 0 | . | . | GRK2 CP2=-104;FAM quench CP2=100
COc1ccccc1NC(=S)N1C2CCC1CC(NC(=O)NC13CC4CC(CC(C4)C1)C3)C2 (stereo unspecified) | 7 | 6 | -8 | 100 | 46* | -5 | 1 | 92
COc1ccc(OC)c(C2C3CN(C(C)C)CC=C3C(C#N)=C(N)C2(C#N)C#N)c1 (stereo unspecified) | -2 | 3 | 0 | 103 | 0 | 1 | . | .
Cc1cccc(-c2nc(CN3CCCC(C(=O)NC4CCCCCC4)C3)c(C)o2)c1 (stereo unspecified) | 2 | -4 | 2 | 104 | 3 | 4 | -4 | 103
CC(=O)Nc1cccc(-n2nnc(SCC(=O)Nc3ccc(F)c(Cl)c3)n2)c1 | 11 | -2 | . | 97 | 86* | 0 | 1 | 99
Cc1cnc(NC(=O)CSc2nnc(COc3ccccc3)o2)s1 | 16 | 4 | . | . | 1 | 1 | . | .
CCCCn1c(SCC(=O)NC(=O)Cc2ccccc2)nc2ccccc2c1=O | 2 | 1 | . | 104 | 0 | -5 | . | .
O=C(NCCc1ccc(Cl)cc1)c1nnc(Cc2ccc(Cl)cc2)o1 | 0 | 5 | -14 | 84 | 0 | -9 | . | .
CCCc1cc(=O)[nH]c(SCC(=O)Nc2c(C)n(C)n(-c3ccccc3)c2=O)n1 | -5 | 0 | . | 128 | 2 | 0 | . | .
Cc1ccc(C(=O)Nc2cccc(C(F)(F)F)c2)cc1NC(=O)c1ccno1 | -4 | 5 | . | 111 | 1 | 11 | 3 | 103
CSCC[C@H](NC(=O)COc1ccc(Cl)cc1)c1nc2ccccc2[nH]1 | -5 | 0 | 0 | 88 | 98* | 2 | 1 | 94
O=C(Nc1ccc(N2CCCC2)c(Cl)c1)c1cccnc1 | 1 | -5 | -9 | 111 | 60* | -3 | -14 | 37*
O=C(O)c1cc(-c2ccco2)nc2ccc(Br)cc12 | 3 | 2 | -4 | 108 | 55*! | -6 | 8 | 94
C=CCC1(CC=C)CCCN1C(=O)c1cc(COc2ccccc2SC)on1 | 34 | -2 | . | 99 | 2 | 2 | . | .
Cn1c(C(=O)N2CCCC(C(=O)NCCCSC3CCCCC3)C2)cc2sccc21 (stereo unspecified) | 10 | -2 | -6 | 101 | 25 | -4 | 1 | 96
CCCCn1c(N)c(N(CC(C)C)C(=O)C2=COCCO2)c(=O)[nH]c1=O | -5 | . | . | 107 | 0 | 0 | . | .
O=C(COc1ccc2c3c(c(=O)oc2c1)CCCC3)NCCN1CCOCC1 | 4 | 0 | . | 105 | 0 | -20 | . | .
CCOCc1cnc(C)nc1NCC(=O)c1c(C)[nH]c2cc(C)ccc12 | 3 | -11 | -3 | 105 | 0 | -3 | . | .
SMILES | VLA-4 inh | LANA-H2B inh | PKD1 kinase inh | DSG3 Ab inh | GRK2 inh | HDAC3 inh | GRK2 inh confirm | Aptamer quench SP | others
CCCCc1nnc(NC(=O)CCS(=O)(=O)c2ccc(C)cc2)s1 | 16 | -1 | . | 109 | 1 | 2 | -1 | 107
CC(=O)c1c(C)[nH]c(C(=O)COC(=O)COc2ccccc2)c1C | 8 | 2 | . | . | 0 | 1 | . | .
CN(C)C(=O)c1ccc(Cl)cc1[N+](=O)[O-] | 1 | 7 | 2 | 100 | 0 | -5 | . | .
CC(c1ccccc1)n1ccnc1CO (stereo unspecified) | . | . | . | 104 | . | . | . | .
O=C(Cn1cc([N+](=O)[O-])cn1)Nc1ccccn1 | -13 | -1 | -4 | 100 | 60* | 0 | -1 | 96
CC(C)(C)n1cnc2cc(NCc3ccccc3O)ccc21 | 1 | 2 | . | 121 | 27 | 8 | 1 | 102
Cc1cc(/C=N/N2CCN(C)CC2)c(C)n1-c1ccccc1F | 1 | -4 | -4 | 103 | 50* | 0 | 1 | 99
CC(C)NC(=O)NC(=O)COC(=O)/C=C/c1ccccc1[N+](=O)[O-] | 4 | 1 | 4 | 109 | 100* | 2 | 1 | 102
CC1(C)Cc2ccccc2-c2nnc(-c3cccnc3)n21 | -1 | 0 | 5 | 98 | 100* | 10 | . | . | GRK2 CP2=-8;FAM quench CP2=97
Cc1ccc(S(=O)(=O)N2CCC(C(=O)Nc3ccc4c(c3)OCO4)CC2)cc1 | 16 | -2 | 2 | 103 | 1 | 2 | . | .
CCCCCCCCOC(=O)c1cc([N+](=O)[O-])c(Sc2ncnc3nc[nH]c23)c([N+](=O)[O-])c1 | . | . | . | 92 | . | . | . | .
CCN(CC)S(=O)(=O)c1ccc(NC(=O)CNC2CCCCC2)cc1 | 6 | 0 | . | 101 | 0 | 2 | . | .
Cc1[nH]nc2c1/C(=N\O)CCC2 | -3 | 4 | -8 | 98 | 40 | 7 | -3 | 102
CCc1ccc(NS(=O)(=O)c2ccc3c(c2)CCN3C(=O)CCC(=O)O)cc1 | 0 | 1 | . | 111 | 52* | 2 | . | . | GRK2 CP2=6;FAM quench CP2=102
Cc1c(NC(=O)COC(=O)C(c2ccc(Cl)cc2)C(C)C)c(=O)n(-c2ccccc2)n1C (stereo unspecified) | -7 | -2 | 0 | 103 | 0 | 0 | . | .
CC1(C)CN(C(=S)Nc2ccc(F)cc2F)C1=O | 1 | 0 | . | 104 | 0 | 2 | . | .
Cc1ccc(CN2CCN(CC(C)C)C(CCO)C2)s1 (stereo unspecified) | -4 | 2 | -2 | 99 | 97* | 1 | -1 | 98
C#CCN(C(=O)Nc1ccccc1)c1ccccc1 | -11 | 4 | -5 | 99 | 6 | -3 | . | .
